Source: PubChem BioAssay (National Center for Advancing Translational Sciences (NCATS))
D3 antag – qHTS of D3 Dopamine Receptor Antagonist: qHTS. D(3) dopamine receptor (Homo sapiens), P35462. D3R cells, DiscoveRx beta-arrestin luminescence, antagonist mode; hits give low values. max response, negative = inhibition, %. hit rate 2.5% among 360,000; in the data active = max response below about -50%; inconclusive = no clear call, values can overlap the other calls; also: % is scaled to controls: 0 for no effect and ±100 for the full control effect
Target sequence (P35462 whole entry, looked up): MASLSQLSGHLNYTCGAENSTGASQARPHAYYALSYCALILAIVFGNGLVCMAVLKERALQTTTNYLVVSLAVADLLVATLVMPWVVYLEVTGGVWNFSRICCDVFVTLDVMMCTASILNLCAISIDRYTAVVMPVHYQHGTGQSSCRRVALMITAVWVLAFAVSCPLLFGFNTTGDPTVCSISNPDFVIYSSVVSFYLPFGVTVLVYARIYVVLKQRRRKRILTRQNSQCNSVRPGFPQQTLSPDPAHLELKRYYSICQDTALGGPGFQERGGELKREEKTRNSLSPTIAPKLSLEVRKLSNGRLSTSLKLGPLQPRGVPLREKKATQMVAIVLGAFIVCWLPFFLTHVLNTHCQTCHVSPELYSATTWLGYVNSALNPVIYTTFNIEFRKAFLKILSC
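Cells expressing the human receptor were seeded at 1500 cells/well, incubated overnight at 37 degrees C in 5% CO2, then exposed to library compounds with dopamine controls for 90 minutes at 37 degrees C before luminescent detection.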
DRD3 agonist – qHTS of D3 Dopamine Receptor Agonist: qHTS. D3R DiscoveRx beta-arrestin cells, luminescence, 90 min. max activation, %. hit rate 0.58% among 410,000. AID 652048, 2013; in the data active = max activation above about 30%; also: 0% is about no effect
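Agonist-mode cell screen: cells plated at 1500/well and incubated overnight at 37 °C, then exposed to library compounds for 90 min at 37 °C. Detection reagent was added for 30–60 min at room temperature, and luminescence was read.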
SW480 rerep – A quantitative high throughput screen for small molecules that induce DNA re-replication in SW480 colon adenocarcinoma cells | SW480 DNA re-replication, Hoechst DNA content imaging, 48 h | Potency, µM (titrated, usually from 46.1 µM), inactives show top-dose re-replication activation, hits mostly activators | hit rate 1.8% among 340,000 | AID 624297, 2012; also: potency is read from the fitted curve at half-maximal effect; % of control where 0% means no effect; nearly all actives have a fitted effect of over 55% in size
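Cells (250 per well) received 23 nL compound or DMSO by pin tool and were kept 48 hr at 37 C, 5% CO2. Nuclei were then stained with Hoechst for 40 min and scanned for DNA content.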
KB-V1 MDR tox – qHTS assay for MDR1-selective chemotherapeutics: Primary screen using the drug-selected MDR subline cells KB-V1 | KB-V1 MDR cells viability, CellTiter-Glo, 72 h | Potency, µM (highest dose often 46.1 µM), actives largely listed as cytotoxic | hit rate 3.4% among 400,000 | AID 1347076, 2019; also: potency is read from the fitted curve at half-maximal effect; % is scaled to controls: 0 for no effect and ±100 for the full control effect; nearly all actives have a fitted effect of over 60% in size
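Readout: CellTiter-Glo luminescence, 10 min after addition. Cells: KB-V1 MDR subline, 72 h at 37 degrees C with compound. Analysis: corrected, normalized data fitted to concentration-effect curves.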
MCF10A rereplic – A quantitative high throughput screen for small molecules that induce DNA re-replication in MCF 10a normal breast cells | MCF 10A DNA re-replication, Hoechst nuclear intensity, 48 h | hit rate 2.9% among 350,000 | Potency, µM (top dose mostly 46.1 µM), for the others: at the top dose activity, positive = re-replication, most hits filed as activators; also: potency is read from the fitted curve at half-maximal effect; % of control where 0% means no effect; nearly all actives have a fitted effect of over 50% in size
KB-3-1 cytotox – qHTS assay for MDR1-selective chemotherapeutics: Primary screen using the parental adenocarcinoma cell KB-3-1 | KB-3-1 viability, CellTiter-Glo ATP luminescence, 72 h | Potency, µM (doses to about 46.1 µM), actives largely listed as cytotoxic | hit rate 1.4% among 400,000; also: potency is read from the fitted curve at half-maximal effect; % is scaled to controls: 0 for no effect and ±100 for the full control effect; nearly all actives have a fitted effect of over 60% in size
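72 h, 37 °C compound treatment of KB-3-1 parental cells; CellTiter-Glo added, 10 min, luminescence read. Data corrected against DMSO-only plates and normalized before curve fitting.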
* = called active by the depositor; i = inactive; ? = inconclusive; · = not tested or not shown; ! = not confirmed by another sample; [ ] = another dose, or the depositor's remark. An excerpt weighted towards active compounds, which were near 8.9% of everything screened. Unless noted, calls follow the shape of the dose curve; as a rule, active = well fitted curve in the direction sought with a large enough effect; inconclusive = small, poorly fitted or top-dose-only effect, or another doubt; inactive = no such curve, though single readings can be large; an effect the other way counts as inactive or inconclusive.

SMILES | D3 antag | DRD3 agonist | SW480 rerep | KB-V1 MDR tox | MCF10A rereplic | KB-3-1 cytotox
CC(=O)Nc1ccccc1-c1nc2ccccc2n(CC(=O)Nc2ccc(C)c(Cl)c2)c1=O | · | -16 | · | i | · | i
O=C1CCCC2=C1C1(CCCC1)N=C(Nc1nc3cc(Cl)ccc3o1)N2 | · | · | · | ? | · | i
Cc1ccc(S(=O)(=O)Nc2ccc(NC(=O)c3ccc(F)cc3)cc2)cc1 | -16 | -5 | -116% | i | 0% | i
COc1cc(OC)cc(C(=O)NC2CC3CCC(C2)N3Cc2ccco2)c1 (stereo not drawn) | -91* | -10 | 2% | i | 1% | i
COc1cccc(C(=O)NCC(c2ccc(N(C)C)cc2)N2CCc3ccccc32)c1 (stereo not drawn) | · | -4 | · | i | · | i
Cc1sc2ccccc2[n+]1CCC(C)S(=O)(=O)[O-] (stereo not drawn) | -67* | -17 | 1%[9.22 µM] | i | -1% | i
COc1ccc(NC(=O)N(C)C[C@H]2OCc3cn(nn3)CCCC(=O)N([C@@H](C)CO)C[C@@H]2C)cc1 | -1 | 4 | · | i | · | i
O=C(/C=C/c1ccco1)NC(=S)Nc1cccc(-c2nc3ccccc3o2)c1 | -20 | -4 | 9.2µM* | 8.2µM* | 3.7µM* | ?
O=C(Nc1nnc(SCc2ccc(F)cc2)s1)c1ccc2c(c1)C(=O)N(c1ccccc1Cl)C2=O | 49 | 53* | -1% | i | 0% | i
CCOc1ccc(N2CC(NC(=O)c3ccc(S(=O)(=O)N4CCOCC4)cc3)CC2=O)cc1 (stereo not drawn) | · | 13 | · | · | · | ·
COc1cc(OC)c(OC)cc1CNCC1COc2ccccc2O1 (stereo not drawn) | 0 | -10 | -5% | i | 22% | i
COc1c(Br)cc([N+](=O)[O-])c(OC)c1C(=O)NC(=O)Nc1cc(Cl)cc(Cl)c1 | 6 | 7 | 24% | 6.5µM* | ? | ?
O=C(O)c1cc(N/N=C/c2ccc(-c3ccccc3)cc2)ccc1Cl | 6 | 4 | ? | i | 3.3µM* | i
O=C(Nc1cccc(F)c1)N1CCc2nc(NCc3cccc(Oc4ccccc4)c3)ncc2C1 | 2 | 4 | · | 18µM* | · | ?
CCOC(=O)[C@@H]1[C@H]2COc3ccccc3[C@@H]2N2C(=O)N(c3ccc(Br)cc3)C(=O)[C@]12C | -24 | -5 | 23µM* | i | -7% | i
COc1ccc(NC(=O)CSc2nnc(-c3ccc(OC)cc3)s2)cc1 | · | 9 | · | i | · | i
COCC(=O)Nc1nc2ccccc2s1 | 2 | 3 | 1% | i | -5% | i
CCOC(=O)Cc1csc(NC(=O)c2csc(C)c2)n1 | 22 | 0 | -2% | 16µM* | 4% | i
Cc1cccc(N2CCN(C(=S)c3ccc4c(c3)OCO4)CC2)c1 | -2 | -11 | 6.5µM* | i | 1.3µM* | 10µM*
COc1ccc(Nc2nc(NC(C)(C)C)nc(N3CCOCC3)n2)c(OC)c1 | -8 | -6 | ? | i | 15% | ?
COc1ccc(OCCNC(=O)c2cccc(Oc3ccc(C(F)(F)F)cc3[N+](=O)[O-])c2)cc1 | 5 | -3 | -34% | 2.9µM* | ? | ?
CCOc1ccc(C(=O)NCCn2cc(SCC(=O)NCCc3ccc(OC)c(OC)c3)c3ccccc32)cc1 | · | 0 | · | i | · | i
Cn1nnnc1SCCCNCc1cc(Br)ccc1OCc1ccccc1 | · | -25 | · | i | · | i
COc1ccccc1N1CCN(CCS(=O)(=O)c2cc(Cl)ccc2Cl)CC1 | -93* | -10 | · | i | · | i
COc1ccc(C(=O)NNc2ncnc3c2cnn3-c2ccc(C)cc2C)cc1 | · | -8 | · | i | · | i
SMILES | D3 antag | DRD3 agonist | SW480 rerep | KB-V1 MDR tox | MCF10A rereplic | KB-3-1 cytotox
O=c1c2cc(NC(=S)NC3CCCCC3)ccc2nc2n1CCCCC2 | -11 | 2 | -9% | ? | 47% | i
CCOc1ccc(CN2CCN(c3ncnc4scc(-c5ccccc5)c34)CC2)cc1 | -25 | -44 | 5% | i | 2% | i
COc1ccc(Cl)cc1NS(=O)(=O)c1ccc2c(c1)NC(=O)CC(=O)N2 | · | 3 | · | i | · | i
CCOC(=O)/C(=C/c1c(C)n(C)c2ccc([N+](=O)[O-])cc12)C(C)=O | -54* | -9 | ? | ? | 15µM* | 23µM*
N#Cc1c(N)n(CCNC(=O)c2ccc(Cl)cc2)c2nc3ccccc3nc12 | 11 | -2 | ? | i | 18µM* | i
Cc1ccc(-n2c(N)c(C(=O)Nc3c(C)n(C)n(-c4ccccc4)c3=O)c3nc4ccccc4nc32)cc1 | -29 | -48 | 1% | 23µM* | 1% | ?
O=C(O)c1ccccc1N=Nc1ccc(O)cc1 | -71* | -52 | 1.2µM* | i | ? | i
CSCCC(c1nnnn1C1CCCCC1)N1CCN(C/C=C/c2ccccc2)CC1 (stereo not drawn) | -89* | -10 | · | ? | · | i
Cc1ccc(NC(=O)c2nc[nH]c2C(=O)NCCCCNC(=O)c2[nH]cnc2C(=O)Nc2ccc(C)cc2)cc1 | 146 | 42* | -1% | ? | -1% | ?
CN1CCN(c2ccccc2NC(=O)c2ccc(-c3cccc(Cl)c3)o2)CC1 | 6 | -1 | ? | i | 21µM* | ?
c1nc(NCCCN2CCOCC2)c2cc(-c3ccc4c(c3)OCO4)ccc2n1 | · | · | · | i | · | i
CC(C)CC1Nc2ncnc(N3CCN(c4ccccn4)CC3)c2N(Cc2ccc(Cl)cc2)C1=O (stereo not drawn) | ? | -39 | 13% | 23µM*! | 81% | ?
CCCCNCCS(=O)(=O)NCc1ccccc1OC | ? | -18 | -7% | i | -7% | i
CCOc1ccc(OCC)c(S(=O)(=O)NCc2ccccc2)c1 | -17 | -7 | 2% | i | -16% | i
